Test results: the OligoGym collection

Target: ALOX12B
Experiment: pooled miR-30 sensor sort-seq; sequence = guide strand
Details: shRNA
Also: reference of the scale not given here.

Row | Sequence | sensor-assay potency score (higher = more potent)
1 | TGATCTGGACGGTGTATCGGGT | -0.615
2 | TTTGCAGTCCAACAGGCCGCGG | -1.33
3 | AATGCTGTTGATCTGGACGGTG | -0.387
4 | TTAAAGTTGATGAGAATTGGGA | -0.16
5 | TTGCCAGGGAAAATTTTCCTAA | -0.741
6 | TGCACATAGTTGCAGTACCAAG | -2.04
7 | TTGGCTAGCAGCCAGTCCCACT | -1.48
8 | TCATCTGCTGTTGTCTTTCCTG | -0.399
9 | TTGCAGTCCAACAGGCCGCGGA | -0.697
10 | TACTTCTCCAGTGCATTCCACA | -0.953
11 | TAGAAGTCCTGCTTGGCTCTGA | 0.53
12 | TTGATCTGGACGGTGTATCGGG | -0.0019
13 | TCTGCTGTTGTCTTTCCTGTGG | -0.381
14 | TAGCCATTCCACTCAGGCCGGT | -1.01
15 | TCATTGAGGAGAACGGCCCGGC | 0.146
16 | TGTAGAACTCCGCATAGCGTAC | -1.11
